What all share (experiment): DAPPL (digital affinity profiling via proximity ligation, sequencing); 10 mM Tris-HCl pH 7.5, 50 mM NaCl, 1 mM DTT, 4% glycerol, room temperature, 30 min; GST-TFs on glutathione beads, 16-mer random dsDNA library, 0.1% formaldehyde crosslink after washing; high values mean tight binding
Settings in all cases: protein: recombinant; tags: N-terminal GST; dsDNA, one strand shown

The target of one assay is T1, ERF (Homo sapiens, UniProt P50548 1-548).
T1 sequence: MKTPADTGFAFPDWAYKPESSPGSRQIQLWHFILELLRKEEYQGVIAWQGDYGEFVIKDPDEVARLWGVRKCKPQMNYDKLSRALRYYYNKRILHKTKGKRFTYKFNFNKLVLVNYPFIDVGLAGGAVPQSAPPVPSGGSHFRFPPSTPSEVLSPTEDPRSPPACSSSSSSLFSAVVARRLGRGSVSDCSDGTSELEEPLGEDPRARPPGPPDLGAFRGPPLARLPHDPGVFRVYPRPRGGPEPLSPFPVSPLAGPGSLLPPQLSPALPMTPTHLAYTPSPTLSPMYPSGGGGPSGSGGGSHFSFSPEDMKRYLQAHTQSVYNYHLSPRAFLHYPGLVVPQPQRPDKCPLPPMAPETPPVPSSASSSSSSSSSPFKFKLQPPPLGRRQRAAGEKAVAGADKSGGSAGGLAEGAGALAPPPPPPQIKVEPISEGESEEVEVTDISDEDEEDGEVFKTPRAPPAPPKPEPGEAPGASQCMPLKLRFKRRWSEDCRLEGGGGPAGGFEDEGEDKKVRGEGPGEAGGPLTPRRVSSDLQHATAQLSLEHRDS
In outline: (§1)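 GST fusions of human transcription factors were expressed in yeast and captured with glutathione beads. Once given DNA barcodes and pooled alongside a tag-only sample, they were incubated for 30 min at room temperature with 200 nmole of a random double-stranded 16-mer DNA library in Tris/NaCl/DTT/glycerol buffer, then washed, crosslinked (0.1% formaldehyde), proximity-ligated, PCR-amplified and sequenced on an Illumina NextSeq500. The binding signal of each hexamer is its read frequency for a factor divided by its frequency for the tag-only sample.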

The next assay addresses T2, ETV3L (Homo sapiens, UniProt Q6ZN32 1-361).
T2 sequence: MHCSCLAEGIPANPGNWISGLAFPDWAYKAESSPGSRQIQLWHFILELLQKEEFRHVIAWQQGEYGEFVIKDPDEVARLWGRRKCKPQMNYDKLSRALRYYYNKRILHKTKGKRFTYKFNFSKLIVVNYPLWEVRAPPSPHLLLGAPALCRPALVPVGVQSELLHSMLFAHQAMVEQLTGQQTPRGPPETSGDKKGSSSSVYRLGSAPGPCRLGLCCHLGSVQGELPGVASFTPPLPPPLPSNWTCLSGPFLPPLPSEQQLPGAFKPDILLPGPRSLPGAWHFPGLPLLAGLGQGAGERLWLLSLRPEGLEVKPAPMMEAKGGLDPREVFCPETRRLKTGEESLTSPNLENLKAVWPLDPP
In outline:
as §1

The target in a further assay is T3, ETS2 (Homo sapiens, UniProt P15036 1-469).
T3 sequence: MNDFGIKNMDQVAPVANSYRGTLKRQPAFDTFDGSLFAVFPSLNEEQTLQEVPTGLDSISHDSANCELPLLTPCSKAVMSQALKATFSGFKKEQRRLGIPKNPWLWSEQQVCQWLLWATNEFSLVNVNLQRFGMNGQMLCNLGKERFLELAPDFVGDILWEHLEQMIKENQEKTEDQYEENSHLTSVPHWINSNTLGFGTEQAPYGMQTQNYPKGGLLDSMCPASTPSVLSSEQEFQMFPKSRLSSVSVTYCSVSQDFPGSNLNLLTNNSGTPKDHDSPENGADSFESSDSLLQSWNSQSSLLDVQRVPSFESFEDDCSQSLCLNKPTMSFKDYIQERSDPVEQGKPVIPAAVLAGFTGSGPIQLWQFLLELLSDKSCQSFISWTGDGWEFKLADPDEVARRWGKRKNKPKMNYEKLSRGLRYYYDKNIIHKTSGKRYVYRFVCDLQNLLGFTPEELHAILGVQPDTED
In outline: as §1

The target of the next assay is T4, ETV7 (Homo sapiens, UniProt Q9Y603 1-341).
T4 sequence: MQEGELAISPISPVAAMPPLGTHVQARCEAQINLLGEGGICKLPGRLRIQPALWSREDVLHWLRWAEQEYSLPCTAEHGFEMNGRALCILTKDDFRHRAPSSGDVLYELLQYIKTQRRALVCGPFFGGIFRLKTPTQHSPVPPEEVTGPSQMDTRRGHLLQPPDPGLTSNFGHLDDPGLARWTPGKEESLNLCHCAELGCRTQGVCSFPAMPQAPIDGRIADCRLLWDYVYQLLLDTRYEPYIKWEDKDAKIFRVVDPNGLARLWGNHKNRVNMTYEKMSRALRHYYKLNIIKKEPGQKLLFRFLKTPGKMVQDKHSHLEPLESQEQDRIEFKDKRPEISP
In outline:
as §1

The target in a further assay is T5, ELF5 (Homo sapiens, UniProt Q9UKW6-2 1-255).
T5 sequence: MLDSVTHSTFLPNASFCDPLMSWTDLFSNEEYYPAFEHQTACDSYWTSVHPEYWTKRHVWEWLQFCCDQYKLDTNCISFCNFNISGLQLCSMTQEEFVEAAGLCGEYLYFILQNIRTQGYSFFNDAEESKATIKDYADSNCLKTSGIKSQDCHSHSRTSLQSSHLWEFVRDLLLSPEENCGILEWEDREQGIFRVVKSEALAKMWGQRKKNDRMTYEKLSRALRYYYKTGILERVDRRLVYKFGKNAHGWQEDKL
In outline:
as §1

For a further assay, the target named is T6, ETV3 (Homo sapiens, UniProt P41162-2 1-143).
T6 sequence: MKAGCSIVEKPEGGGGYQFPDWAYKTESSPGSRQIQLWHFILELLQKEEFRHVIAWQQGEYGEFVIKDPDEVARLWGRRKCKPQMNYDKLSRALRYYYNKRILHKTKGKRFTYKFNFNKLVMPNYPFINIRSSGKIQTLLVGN
In outline: as §1

The target in the next assay is ETV6 (Homo sapiens, UniProt P41212 1-452). In outline: as §1
Chain of ETV6 (P41212 whole entry): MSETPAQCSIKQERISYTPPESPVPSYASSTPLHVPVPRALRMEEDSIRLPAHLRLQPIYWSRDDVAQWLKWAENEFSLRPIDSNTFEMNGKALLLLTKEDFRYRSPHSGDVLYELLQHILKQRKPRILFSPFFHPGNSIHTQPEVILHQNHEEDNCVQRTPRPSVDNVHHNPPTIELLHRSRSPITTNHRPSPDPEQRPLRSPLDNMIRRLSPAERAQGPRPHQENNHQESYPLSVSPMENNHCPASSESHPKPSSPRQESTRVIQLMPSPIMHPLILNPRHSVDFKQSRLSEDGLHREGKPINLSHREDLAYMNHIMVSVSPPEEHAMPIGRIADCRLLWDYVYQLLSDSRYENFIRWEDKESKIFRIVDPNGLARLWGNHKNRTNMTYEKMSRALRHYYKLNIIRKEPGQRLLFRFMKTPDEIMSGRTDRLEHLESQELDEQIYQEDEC
For the next assay, the target named is T7, SPDEF (Homo sapiens, UniProt O95238 1-335).
T7 sequence: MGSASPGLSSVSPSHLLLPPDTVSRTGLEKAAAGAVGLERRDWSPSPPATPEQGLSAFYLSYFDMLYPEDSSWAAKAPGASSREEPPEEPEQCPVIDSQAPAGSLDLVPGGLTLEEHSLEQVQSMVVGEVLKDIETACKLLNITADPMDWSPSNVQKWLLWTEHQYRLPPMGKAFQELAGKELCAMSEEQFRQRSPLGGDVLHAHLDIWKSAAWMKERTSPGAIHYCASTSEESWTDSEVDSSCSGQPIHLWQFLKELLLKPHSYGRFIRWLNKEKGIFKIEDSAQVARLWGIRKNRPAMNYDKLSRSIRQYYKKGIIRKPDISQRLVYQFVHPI
In outline: as §1

Consider 15 sequences from publication PMC7862700, “An all-to-all approach to the identification of sequence-specific readers for epigenetic DNA modifications on cytosine”.

On to CATTCA, for which the binding signal with ERF was 1.11 fold enrichment (6-mer frequency, TF over GST control); with ETV3L, 1.08 fold enrichment (6-mer frequency, TF over GST control); with ETS2 it was 1.01 fold enrichment (6-mer frequency, TF over GST control); in the assay with ETV7 it was 1.09 fold enrichment (6-mer frequency, TF over GST control); in the assay with ELF5, 1.02 fold enrichment (6-mer frequency, TF over GST control); with ETV3, 1.11 fold enrichment (6-mer frequency, TF over GST control). In addition, the binding signal with ETV6 was 1.09 fold enrichment (6-mer frequency, TF over GST control).

With TATCAA, the binding signal with ERF is 1.08 fold enrichment (6-mer frequency, TF over GST control); with ETV3L, 1.06 fold enrichment (6-mer frequency, TF over GST control); with ETS2, 1.05 fold enrichment (6-mer frequency, TF over GST control); in the assay with ETV7 it was 1.09 fold enrichment (6-mer frequency, TF over GST control); in the assay with ETV3, 1.04 fold enrichment (6-mer frequency, TF over GST control).

As to TTGGCT, the binding signal with ERF is 1.18 fold enrichment (6-mer frequency, TF over GST control); in the assay with ETV3L, 1.13 fold enrichment (6-mer frequency, TF over GST control); with SPDEF, 1.11 fold enrichment (6-mer frequency, TF over GST control); with ETV7 it was 1.07 fold enrichment (6-mer frequency, TF over GST control); with ETV3 it was 1.06 fold enrichment (6-mer frequency, TF over GST control); with ETV6, 1.13 fold enrichment (6-mer frequency, TF over GST control).

AGATAA: the binding signal is 1.02 fold enrichment (6-mer frequency, TF over GST control) with ERF; 1.09 fold enrichment (6-mer frequency, TF over GST control) with ETV3L; 1.04 fold enrichment (6-mer frequency, TF over GST control) with ETS2; 1.06 fold enrichment (6-mer frequency, TF over GST control) in the assay with ETV6.

Consider GCACTG, for which the binding signal was 1.04 fold enrichment (6-mer frequency, TF over GST control) with ERF; 1.07 fold enrichment (6-mer frequency, TF over GST control) with ETV3L; 1.07 fold enrichment (6-mer frequency, TF over GST control) with ETS2; 1.11 fold enrichment (6-mer frequency, TF over GST control) in the assay with ETV7; 1.12 fold enrichment (6-mer frequency, TF over GST control) with ETV3; 1.09 fold enrichment (6-mer frequency, TF over GST control) in the assay with ETV6.

Regarding GTATGG, the binding signal with ERF was 1.25 fold enrichment (6-mer frequency, TF over GST control); with ETV3L, 1.03 fold enrichment (6-mer frequency, TF over GST control); with ETS2 it was 1.01 fold enrichment (6-mer frequency, TF over GST control); in the assay with ETV7 it was 1.02 fold enrichment (6-mer frequency, TF over GST control); in the assay with ELF5 it was 1.03 fold enrichment (6-mer frequency, TF over GST control); in the assay with ETV6, 1.01 fold enrichment (6-mer frequency, TF over GST control).

AGGGCT: the binding signal with ERF was 1.1 fold enrichment (6-mer frequency, TF over GST control); in the assay with ETV3L, 1.06 fold enrichment (6-mer frequency, TF over GST control); in the assay with ETS2 it was 1.02 fold enrichment (6-mer frequency, TF over GST control); with ETV7, 1.12 fold enrichment (6-mer frequency, TF over GST control); in the assay with ELF5, 1.05 fold enrichment (6-mer frequency, TF over GST control); with ETV3 it was 1.06 fold enrichment (6-mer frequency, TF over GST control). Also, the binding signal with ETV6 was 1.09 fold enrichment (6-mer frequency, TF over GST control).

Turning to ATCGCA, the binding signal in the assay with ERF is 1.06 fold enrichment (6-mer frequency, TF over GST control); in the assay with ETV3L, 1 fold enrichment (6-mer frequency, TF over GST control); in the assay with ETS2 it was 1.02 fold enrichment (6-mer frequency, TF over GST control); in the assay with ETV7, 1.03 fold enrichment (6-mer frequency, TF over GST control); with ETV3, 1.03 fold enrichment (6-mer frequency, TF over GST control).

On to ACCGAA, for which the binding signal is 1.09 fold enrichment (6-mer frequency, TF over GST control) with ERF; 1.04 fold enrichment (6-mer frequency, TF over GST control) with ETV3L; 1.07 fold enrichment (6-mer frequency, TF over GST control) in the assay with ETS2; 1.02 fold enrichment (6-mer frequency, TF over GST control) with ETV3; 1 fold enrichment (6-mer frequency, TF over GST control) with ETV6.

In the case of AGTTCT, the binding signal in the assay with ERF was 1.14 fold enrichment (6-mer frequency, TF over GST control); in the assay with ETV3L, 1.12 fold enrichment (6-mer frequency, TF over GST control); with ETS2 it was 1.17 fold enrichment (6-mer frequency, TF over GST control); with ETV7, 1.11 fold enrichment (6-mer frequency, TF over GST control); with ELF5, 1.15 fold enrichment (6-mer frequency, TF over GST control); with ETV3, 1.18 fold enrichment (6-mer frequency, TF over GST control). In addition, the binding signal in the assay with ETV6 is 1.13 fold enrichment (6-mer frequency, TF over GST control).

TGCGCG: the binding signal in the assay with ERF was 1.24 fold enrichment (6-mer frequency, TF over GST control); in the assay with ETV3L it was 1.02 fold enrichment (6-mer frequency, TF over GST control); with ETV7, 1.23 fold enrichment (6-mer frequency, TF over GST control); with ELF5 it was 1.01 fold enrichment (6-mer frequency, TF over GST control); in the assay with ETV3, 1.03 fold enrichment (6-mer frequency, TF over GST control); with ETV6, 1.14 fold enrichment (6-mer frequency, TF over GST control).

With TAGTCT, the binding signal in the assay with ERF is 1.17 fold enrichment (6-mer frequency, TF over GST control); with ETV3L it was 1.04 fold enrichment (6-mer frequency, TF over GST control); in the assay with ETS2, 1.09 fold enrichment (6-mer frequency, TF over GST control); with ELF5 it was 1.04 fold enrichment (6-mer frequency, TF over GST control); with ETV3, 1.12 fold enrichment (6-mer frequency, TF over GST control); with ETV6, 1.02 fold enrichment (6-mer frequency, TF over GST control).

Turning to TTCGGC, the binding signal with ERF is 1.13 fold enrichment (6-mer frequency, TF over GST control); in the assay with ETV3L, 1.05 fold enrichment (6-mer frequency, TF over GST control); with ETV7, 1.19 fold enrichment (6-mer frequency, TF over GST control); with ELF5, 1.01 fold enrichment (6-mer frequency, TF over GST control); with ETV3 it was 1.13 fold enrichment (6-mer frequency, TF over GST control).

As to AAGCTG, the binding signal with ERF was 1.18 fold enrichment (6-mer frequency, TF over GST control); with ETV3L it was 1.05 fold enrichment (6-mer frequency, TF over GST control); with ETS2, 1.13 fold enrichment (6-mer frequency, TF over GST control); with ETV7, 1.18 fold enrichment (6-mer frequency, TF over GST control); with ELF5 it was 1.11 fold enrichment (6-mer frequency, TF over GST control); in the assay with ETV3, 1.24 fold enrichment (6-mer frequency, TF over GST control). Besides, the binding signal with ETV6 was 1.08 fold enrichment (6-mer frequency, TF over GST control).

Take AACCCA: the binding signal was 1.1 fold enrichment (6-mer frequency, TF over GST control) with ERF; 1.06 fold enrichment (6-mer frequency, TF over GST control) in the assay with ETV3L; 1.04 fold enrichment (6-mer frequency, TF over GST control) with ETS2; 1.14 fold enrichment (6-mer frequency, TF over GST control) in the assay with ETV7; 1.05 fold enrichment (6-mer frequency, TF over GST control) in the assay with ELF5; 1.09 fold enrichment (6-mer frequency, TF over GST control) with ETV6.
